# Screens (PubChem BioAssay)
# The list is not random: actives were taken first. Their share in the collection is about 5.9%.
# HepG2 tox – kills HepG2 cells in TGF-b inhibitor counter-screen. HepG2 CAGA-GFP viability, ATP luminescence, 18 h. Potency, µM (highest dose often 46.1 µM), without a hit: top-dose activity change, negative = cytotoxicity, hits mostly cytotoxic. actives 0.76% (n = 410,000)
#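 HepG2 CAGA-GFP cells (1000/well, DMEM with 1% FBS) received compound, then TGF-beta at 500 pg/mL final, and were incubated 18 hours at 37 degrees C. Viability was read by CellTiter-Glo luminescence. Media-only wells were set as complete cell-killing and DMSO as no toxicity.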
# TGFb SMAD3 inh – inhibitors of TGF-b signaling | HepG2 CAGA-GFP TGF-b/SMAD3 reporter, GFP fluorescence, 18 h; TGF-beta stimulated, 500 pg/mL final | Potency, µM (series often up to 46.1 µM), inactives show top-dose activity, negative = inhibition, actives largely listed as inhibitors | actives 1.2% (n = 410,000) | AID 588855; also: % is scaled to controls: 0 for no effect and ±100 for the full control effect; nearly all actives have a fitted effect of over 65% in size
#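 Cell-based qHTS in HEPG2 carrying a CAGA-GFP Smad reporter; compounds added before 500 pg/mL final TGF-beta, 18 h incubation at 37 degrees C, GFP fluorescence quantified per cell by imaging cytometry.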
# ATXN2 expr inh – ATXN2 expression inhibition; HEK-293 ATXN2-luciferase reporter, luminescence, 24 h; Potency, µM (highest dose often 57 µM), for inactives: at the top dose activity change, negative = inhibition, usual class: inhibitors; actives 0.72% (n = 360,000); also: % is scaled to controls: 0 for no effect and ±100 for the full control effect; nearly all actives have a fitted effect of over 55% in size
#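 ATXN2-luciferase reporter cells (luciferase flanked by upstream and downstream ATXN2 gene portions) were treated 24 h at 37 °C with compounds at up to 57 uM. SteadyGlo luminescence gave expression; GF-AFC fluorescence gave viability.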
# ATXN viability – reduces viability in counter-screen for ATXN expression inhibitors. Potency, µM (top dose mostly 56.7 µM), most hits filed as cytotoxic. AID 651635. actives 0.49% (n = 400,000). S2 cells (HEK-293 line with an ATXN2-luciferase reporter) viability, CellTiter-Fluor protease fluorescence, 24 h; also: nearly all actives have a fitted effect of over 40% in size
# KB-V1 cytotox – kills drug-selected multidrug resistant KB-V1 cells; Potency, µM (top dose mostly 46.1 µM), usual class: cytotoxic; actives 3.4% (n = 400,000); KB-V1 MDR cells viability, CellTiter-Glo, 72 h; also: % is scaled to controls: 0 for no effect and ±100 for the full control effect; nearly all actives have a fitted effect of over 60% in size
#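 qHTS viability screen in drug-selected KB-V1 MDR cells: 72 h compound treatment at 37 degrees C, ATP luminescence end point.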
# KB-3-1 tox – KB-3-1 parental cell cytotoxicity. KB-3-1 viability, CellTiter-Glo ATP luminescence, 72 h. AID 1347075. actives 1.4% (n = 400,000). Potency, µM (titrated, usually from 46.1 µM), hits mostly cytotoxic; also: % is scaled to controls: 0 for no effect and ±100 for the full control effect; nearly all actives have a fitted effect of over 60% in size
#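 Cytotoxicity measured as CellTiter-Glo luminescence after 72 h at 37 C. Compound titrations were pinned onto drug-naive KB-3-1 parental adenocarcinoma cells grown in DMEM with 10% FBS, and normalized data fitted to concentration-response curves.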
# * hit, by the source's call; i = inactive; ? = inconclusive; / = not tested or not shown; ! = not confirmed by another sample. Calls follow the shape of the dose curve; as a rule, active = well fitted curve in the direction sought with a large enough effect; inconclusive = small, poorly fitted or top-dose-only effect, or another doubt; inactive = no such curve, though single readings can be large; an effect the other way counts as inactive or inconclusive. Potency is read from the fitted curve at half-maximal effect.
SMILES,HepG2 tox,TGFb SMAD3 inh,ATXN2 expr inh,ATXN viability,KB-V1 cytotox,KB-3-1 tox
Cc1ccccc1S(=O)(=O)N1C(c2ccc(Cl)c(Cl)c2)CC=C(C(=O)O)C1c1cccc(Br)c1 (stereo not given),/,/,/,/,i,i
N/C(=C\C(=O)c1cc(Cl)ccc1O)C(Cl)(Cl)Cl,-89%,10µM*,20µM*,?,7.3µM*,?
O=C(Nc1ncc(Cc2cccc([N+](=O)[O-])c2)s1)c1ccco1,-33%,-4%,/,i,i,5.8µM*
COC(=O)c1sc(NC(=O)c2ccc(C)o2)nc1C,-46%,-30%,33%,i,i,?
CCC1(C2CCN(C(=O)c3ccccc3C)CC2)NC(=O)N(CCc2scnc2C)C1=O (stereo not given),/,/,/,i,/,/
CC(C)[C@H](NC(=O)c1ccccc1)C(=O)OCC(=O)c1ccc(S(=O)(=O)N2CCCCC2)cc1,-1%,-5%,3%,i,21µM*,i
O=C(Oc1ccc(N(Cc2cccs2)C2=NS(=O)(=O)c3ccccc32)cc1)c1ccc(Cl)cc1,-6%,-10%,-12%,i,i,i
O=C(C1CCN(c2ncnc3c2nc2n3CCCCC2)CC1)N1CCN(c2ccc(Cl)cc2)CC1,8%,3%,/,/,/,/
COc1ccc(C(=O)c2cc([N+](=O)[O-])ccc2N2CCCC2)cc1,5%,-23%,-27%,?,?,?
COc1ccc(OC)c(Nc2nc(N)nc(-c3cc4ccccc4o3)n2)c1,-71%,?,4%,i,15µM*,?
Cc1noc2ncnc(N3CCN(c4ccccc4F)CC3)c12,-30%,-5%,-16%,i,i,i
CCOc1ccc(N(CC(=O)NCc2cccc(OC)c2)S(=O)(=O)c2c(C)noc2C)cc1,-20%,17%,-3%,i,7.3µM*,i
CC(=O)Nc1ccc(NC(=O)c2nc(S(=O)(=O)Cc3cccc(C)c3)ncc2Cl)cc1,-147%,?,?,?,?,5.2µM*
O=C(NCCCN1CCN(c2ccccc2F)CC1)c1ccc2nc(N3CCCCC3)sc2c1,-23%,-10%,34%,i,i,i
CC(=O)Nc1cc(O)c2nonc2c1O,0.56µM*,0.56µM*,/,/,?,2.6µM*
O=C1C(Cl)=C(NCc2ccco2)C(=O)c2ccccc21,-109%,11µM*,-13%,?,?,?
O=C(Cn1c(=O)n(-c2ccccc2)c(=O)c2sc3ccccc3c21)NC1CCCC1,-3%,?,?,i,i,i
CCOCCCn1c(SCC(=O)NCc2ccc3c(c2)OCO3)nc2ccccc2c1=O,-30%,-9%,-18%,?,15µM*,i
COCCNC(=O)c1ccc2c(c1)ncn2-c1cccc(C)c1,-4%,-16%,2%,i,?,?
COc1cc(OC)c(NC(=O)CCCn2nc(C)c3c(C)n(-c4ccccc4)nc3c2=O)cc1Cl,-5%,-26%,/,/,i,i
Cc1csc[n+]1CC(=O)c1ccc(I)cc1,-31%,-4%,/,/,i,i
Cc1ccc(C)c(S(=O)(=O)Nc2cc3c4c(c2)CC(=O)N4CCC3)c1,-16%,4%,-1%,i,12µM*,?
COc1ccc(C2CCCCCN2C(=O)C2CCN(S(=O)(=O)c3cccc(C(C)=O)c3)CC2)cc1 (stereo not given),-3%,-8%,-4%,i,18µM*,i
O=C(Nc1nc(-c2ccccn2)cs1)c1ccc(-c2ccccc2F)o1,-89%,14µM*,?,?,i,?
CCC(=O)N1CCc2cc(S(=O)(=O)NC(C(=O)NCCc3ccccc3)C(C)C)ccc21 (stereo not given),-15%,0%,4%,i,i,i
SMILES,HepG2 tox,TGFb SMAD3 inh,ATXN2 expr inh,ATXN viability,KB-V1 cytotox,KB-3-1 tox
O=C(Nc1cccc(Cl)c1)c1ccc2nc(Cc3ccccc3)oc2c1,-47%,?,?,?,?,15µM*
Cc1ccc2c(c1)c1c3n2CCN(C(=O)c2ccc(C(F)(F)F)cc2)C3CCC1 (stereo not given),2%,10%,-5%,i,?,?
CN(C)C1(CNC(=O)C2CCC(=O)N(Cc3ccc(Cl)cc3)C2)CCCCC1 (stereo not given),14µM*,2%,/,i,i,i
O=C1CCCC2=C1C(c1ccc(O)c(O)c1)Nc1ccc3ccccc3c12 (stereo not given),-21%,?,20%,i,?,i
CC1=NN(C(N)=S)C(=O)C1N=Nc1c(C)cc(C)cc1C (stereo not given),-1%,-16%,23%,?,?,4.6µM*
CCN(CC)CCn1c(-c2ccccc2)csc1=Nc1ccccc1,-28%,13µM*,?,/,?,i
CCCCCC1CCNCC1,-51%,?,/,/,i,i
CC(=O)n1cc(N(C(=O)CCl)c2ccc(Cl)cc2)c2ccccc21,7.9µM*,?,/,3.5µM*,?,?
CC(=O)Nc1scc(C)c1-c1nc2ccccc2s1,9%,3%,8%,/,i,i
O=C1NC2CCCCC2C(=O)N1OS(=O)(=O)c1ccccc1 (stereo not given),-24%,0%,?,16µM*,i,?
CCn1c(/C=C/N(C(C)=O)c2ccccc2)[n+](CC)c2ccc(Cl)cc21,-39%,?,-5%,?,i,i
COc1ccc(OC)c(C2c3c(-c4ccc(Br)cc4)n[nH]c3C(=O)N2c2ccc(Cl)cc2)c1 (stereo not given),11µM*,4µM*,?,/,?,?
C=CCn1c(SCc2ccc(Cl)cc2)nc2cc(C(=O)N3CCC(C(N)=O)CC3)ccc2c1=O,-8%,-9%,-26%,i,26µM*,?
COc1cc(CNC2CCCC2)cc(Cl)c1OCc1ccccc1Cl,-99%,?,?,?,21µM*,?
O=C(c1cccc(S(=O)(=O)Nc2ccccc2Cl)c1)N1CCCCCC1,-1%,0%,5%,i,18µM*,i
Cc1ccc(S(=O)(=O)N2CCN(C(=O)COc3ccc(Br)cc3)CC2)cc1,20%,14%,-31%,?,16µM*,i
Cc1nn(C)cc1CN1CCOc2ccc(CN3CCC(Oc4cccnc4)CC3)cc2C1,/,/,/,i,/,/
